# Data: the supplement of paper PMC4466140
# Molecular target: AgAbp1
# Assay: SPOT peptide array binding signal intensity (averaged, normalized) (arbitrary units (background-subtracted, floor 0; scale differs between SH3 domains)); higher = stronger binding of the SH3 domain to the peptide
# Outline: (§1)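 GST-fused SH3 domains, from four yeast species, were produced in E. coli BL21(DE3) and captured on glutathione Sepharose. Membranes of cellulose carrying synthetic 15-mer peptides, in which cysteines had been replaced by serines, were exposed to each domain at 10 μg/ml overnight at 4°C in TBS-based blocking buffer. After anti-GST antibody, an HRP anti-mouse secondary and luminol, spots were imaged and quantified using Genespotter. Binding signal is normalized and background-subtracted spot intensity, averaged over replicates, in arbitrary units that differ between domains.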
row,Binder,SPOT peptide array binding signal intensity
1,PSRRDSLSIPRAVDA,≤ 0

# Molecular target: AgBbc1
# Assay: as above
# Outline: as §1
row,Binder,SPOT peptide array binding signal intensity
1,PSRRDSLSIPRAVDA,41.5

# Molecular target: AgBem1-D1
# Assay: as above
# Outline: as §1
row,Binder,SPOT peptide array binding signal intensity
1,PSRRDSLSIPRAVDA,56

# Molecular target: AgBzz1-D1
# Assay: as above
# Outline: as §1
row,Binder,SPOT peptide array binding signal intensity
1,PSRRDSLSIPRAVDA,17

# Molecular target: AgBzz1-D2
# Assay: as above
# Outline: as §1
row,Binder,SPOT peptide array binding signal intensity
1,PSRRDSLSIPRAVDA,30

# Molecular target: AgCyk3
# Assay: as above
# Outline: as §1
row,Binder,SPOT peptide array binding signal intensity
1,PSRRDSLSIPRAVDA,≤ 0

# Molecular target: AgFus1
# Assay: as above
# Outline: as §1
row,Binder,SPOT peptide array binding signal intensity
1,PSRRDSLSIPRAVDA,5

# Molecular target: AgHof1
# Assay: as above
# Outline: as §1
row,Binder,SPOT peptide array binding signal intensity
1,PSRRDSLSIPRAVDA,10

# Molecular target: AgHse1
# Assay: as above
# Outline: as §1
row,Binder,SPOT peptide array binding signal intensity
1,PSRRDSLSIPRAVDA,14.5

# Molecular target: AgLsb1
# Assay: as above
# Outline: as §1
row,Binder,SPOT peptide array binding signal intensity
1,PSRRDSLSIPRAVDA,13.5

# Molecular target: AgLsb4
# Assay: as above
# Outline: as §1
row,Binder,SPOT peptide array binding signal intensity
1,PSRRDSLSIPRAVDA,2.5

# Molecular target: AgMyo5
# Assay: as above
# Outline: as §1
row,Binder,SPOT peptide array binding signal intensity
1,PSRRDSLSIPRAVDA,≤ 0

# Molecular target: AgNbp2
# Assay: as above
# Outline: as §1
row,Binder,SPOT peptide array binding signal intensity
1,PSRRDSLSIPRAVDA,6

# Molecular target: AgRvs167
# Assay: as above
# Outline: as §1
row,Binder,SPOT peptide array binding signal intensity
1,PSRRDSLSIPRAVDA,1.67

# Molecular target: AgSho1
# Assay: as above
# Outline: as §1
row,Binder,SPOT peptide array binding signal intensity
1,PSRRDSLSIPRAVDA,≤ 0

# Molecular target: AgSla1-D1-D2
# Assay: as above
# Outline: as §1
row,Binder,SPOT peptide array binding signal intensity
1,PSRRDSLSIPRAVDA,0.5

# Molecular target: AgSla1-D3
# Assay: as above
# Outline: as §1
row,Binder,SPOT peptide array binding signal intensity
1,PSRRDSLSIPRAVDA,0.5

# Molecular target: CaAbp1-D1
# Assay: as above
# Outline: as §1
row,Binder,SPOT peptide array binding signal intensity
1,PSRRDSLSIPRAVDA,≤ 0

# Molecular target: CaAbp1-D2
# Assay: as above
# Outline: as §1
row,Binder,SPOT peptide array binding signal intensity
1,PSRRDSLSIPRAVDA,25

# Molecular target: CaBbc1
# Assay: as above
# Outline: as §1
row,Binder,SPOT peptide array binding signal intensity
1,PSRRDSLSIPRAVDA,354

# Molecular target: CaBem1-D1
# Assay: as above
# Outline: as §1
row,Binder,SPOT peptide array binding signal intensity
1,PSRRDSLSIPRAVDA,4

# Molecular target: CaBzz1-D1
# Assay: as above
# Outline: as §1
row,Binder,SPOT peptide array binding signal intensity
1,PSRRDSLSIPRAVDA,123

# Molecular target: CaBzz1-D2
# Assay: as above
# Outline: as §1
row,Binder,SPOT peptide array binding signal intensity
1,PSRRDSLSIPRAVDA,93

# Molecular target: CaCyk3
# Assay: as above
# Outline: as §1
row,Binder,SPOT peptide array binding signal intensity
1,PSRRDSLSIPRAVDA,3

# Molecular target: CaFus1
# Assay: as above
# Outline: as §1
row,Binder,SPOT peptide array binding signal intensity
1,PSRRDSLSIPRAVDA,65

# Molecular target: CaHof1
# Assay: as above
# Outline: as §1
row,Binder,SPOT peptide array binding signal intensity
1,PSRRDSLSIPRAVDA,1

# Molecular target: CaHse1
# Assay: as above
# Outline: as §1
row,Binder,SPOT peptide array binding signal intensity
1,PSRRDSLSIPRAVDA,≤ 0

# Molecular target: CaLsb1
# Assay: as above
# Outline: as §1
row,Binder,SPOT peptide array binding signal intensity
1,PSRRDSLSIPRAVDA,≤ 0

# Molecular target: CaLsb4
# Assay: as above
# Outline: as §1
row,Binder,SPOT peptide array binding signal intensity
1,PSRRDSLSIPRAVDA,≤ 0

# Molecular target: CaMyo5
# Assay: as above
# Outline: as §1
row,Binder,SPOT peptide array binding signal intensity
1,PSRRDSLSIPRAVDA,1.5

# Molecular target: CaNbp2
# Assay: as above
# Outline: as §1
row,Binder,SPOT peptide array binding signal intensity
1,PSRRDSLSIPRAVDA,28.5

# Molecular target: CaRvs167
# Assay: as above
# Outline: as §1
row,Binder,SPOT peptide array binding signal intensity
1,PSRRDSLSIPRAVDA,0.5

# Molecular target: CaRvs167-3
# Assay: as above
# Outline: as §1
row,Binder,SPOT peptide array binding signal intensity
1,PSRRDSLSIPRAVDA,1

# Molecular target: CaSho1
# Assay: as above
# Outline: as §1
row,Binder,SPOT peptide array binding signal intensity
1,PSRRDSLSIPRAVDA,8

# Molecular target: CaSla1-D1-D2
# Assay: as above
# Outline: as §1
row,Binder,SPOT peptide array binding signal intensity
1,PSRRDSLSIPRAVDA,≤ 0

# Molecular target: CaSla1-D3
# Assay: as above
# Outline: as §1
row,Binder,SPOT peptide array binding signal intensity
1,PSRRDSLSIPRAVDA,1.25

# Molecular target: ScAbp1
# Assay: as above
# Outline: as §1
row,Binder,SPOT peptide array binding signal intensity
1,PSRRDSLSIPRAVDA,≤ 0

# Molecular target: ScBbc1
# Assay: as above
# Outline: as §1
row,Binder,SPOT peptide array binding signal intensity
1,PSRRDSLSIPRAVDA,8.5

# Molecular target: ScBem1-D1
# Assay: as above
# Outline: as §1
row,Binder,SPOT peptide array binding signal intensity
1,PSRRDSLSIPRAVDA,57

# Molecular target: ScBzz1-D1
# Assay: as above
# Outline: as §1
row,Binder,SPOT peptide array binding signal intensity
1,PSRRDSLSIPRAVDA,22

# Molecular target: ScBzz1-D2
# Assay: as above
# Outline: as §1
row,Binder,SPOT peptide array binding signal intensity
1,PSRRDSLSIPRAVDA,19

# Molecular target: ScCyk3
# Assay: as above
# Outline: as §1
row,Binder,SPOT peptide array binding signal intensity
1,PSRRDSLSIPRAVDA,2

# Molecular target: ScFus1
# Assay: as above
# Outline: as §1
row,Binder,SPOT peptide array binding signal intensity
1,PSRRDSLSIPRAVDA,≤ 0

# Molecular target: ScHof1
# Assay: as above
# Outline: as §1
row,Binder,SPOT peptide array binding signal intensity
1,PSRRDSLSIPRAVDA,≤ 0

# Molecular target: ScHse1
# Assay: as above
# Outline: as §1
row,Binder,SPOT peptide array binding signal intensity
1,PSRRDSLSIPRAVDA,≤ 0

# Molecular target: ScLsb1
# Assay: as above
# Outline: as §1
row,Binder,SPOT peptide array binding signal intensity
1,PSRRDSLSIPRAVDA,≤ 0

# Molecular target: ScLsb2
# Assay: as above
# Outline: as §1
row,Binder,SPOT peptide array binding signal intensity
1,PSRRDSLSIPRAVDA,3.5

# Molecular target: ScLsb3
# Assay: as above
# Outline: as §1
row,Binder,SPOT peptide array binding signal intensity
1,PSRRDSLSIPRAVDA,4

# Molecular target: ScLsb4
# Assay: as above
# Outline: as §1
row,Binder,SPOT peptide array binding signal intensity
1,PSRRDSLSIPRAVDA,11.5

# Molecular target: ScMyo3
# Assay: as above
# Outline: as §1
row,Binder,SPOT peptide array binding signal intensity
1,PSRRDSLSIPRAVDA,0.5

# Molecular target: ScMyo5
# Assay: as above
# Outline: as §1
row,Binder,SPOT peptide array binding signal intensity
1,PSRRDSLSIPRAVDA,4.5

# Molecular target: ScNbp2
# Assay: as above
# Outline: as §1
row,Binder,SPOT peptide array binding signal intensity
1,PSRRDSLSIPRAVDA,1

# Molecular target: ScPex13
# Assay: as above
# Outline: as §1
row,Binder,SPOT peptide array binding signal intensity
1,PSRRDSLSIPRAVDA,1

# Molecular target: ScRvs167
# Assay: as above
# Outline: as §1
row,Binder,SPOT peptide array binding signal intensity
1,PSRRDSLSIPRAVDA,≤ 0

# Molecular target: ScSho1
# Assay: as above
# Outline: as §1
row,Binder,SPOT peptide array binding signal intensity
1,PSRRDSLSIPRAVDA,14

# Molecular target: ScSla1-D1-D2
# Assay: as above
# Outline: as §1
row,Binder,SPOT peptide array binding signal intensity
1,PSRRDSLSIPRAVDA,≤ 0

# Molecular target: ScSla1-D3
# Assay: as above
# Outline: as §1
row,Binder,SPOT peptide array binding signal intensity
1,PSRRDSLSIPRAVDA,22.2

# Molecular target: SpAbp1-D1
# Assay: as above
# Outline: as §1
row,Binder,SPOT peptide array binding signal intensity
1,PSRRDSLSIPRAVDA,8

# Molecular target: SpBbc1
# Assay: as above
# Outline: as §1
row,Binder,SPOT peptide array binding signal intensity
1,PSRRDSLSIPRAVDA,3

# Molecular target: SpBzz1-D1
# Assay: as above
# Outline: as §1
row,Binder,SPOT peptide array binding signal intensity
1,PSRRDSLSIPRAVDA,116

# Molecular target: SpBzz1-D2
# Assay: as above
# Outline: as §1
row,Binder,SPOT peptide array binding signal intensity
1,PSRRDSLSIPRAVDA,1.5

# Molecular target: SpCyk3
# Assay: as above
# Outline: as §1
row,Binder,SPOT peptide array binding signal intensity
1,PSRRDSLSIPRAVDA,3.5

# Molecular target: SpHof1
# Assay: as above
# Outline: as §1
row,Binder,SPOT peptide array binding signal intensity
1,PSRRDSLSIPRAVDA,1.25

# Molecular target: SpHof1-2
# Assay: as above
# Outline: as §1
row,Binder,SPOT peptide array binding signal intensity
1,PSRRDSLSIPRAVDA,0.5

# Molecular target: SpHof1-3
# Assay: as above
# Outline: as §1
row,Binder,SPOT peptide array binding signal intensity
1,PSRRDSLSIPRAVDA,1

# Molecular target: SpHse1
# Assay: as above
# Outline: as §1
row,Binder,SPOT peptide array binding signal intensity
1,PSRRDSLSIPRAVDA,21.2

# Molecular target: SpLsb1
# Assay: as above
# Outline: as §1
row,Binder,SPOT peptide array binding signal intensity
1,PSRRDSLSIPRAVDA,≤ 0

# Molecular target: SpLsb4
# Assay: as above
# Outline: as §1
row,Binder,SPOT peptide array binding signal intensity
1,PSRRDSLSIPRAVDA,≤ 0

# Molecular target: SpMyo1
# Assay: as above
# Outline: as §1
row,Binder,SPOT peptide array binding signal intensity
1,PSRRDSLSIPRAVDA,≤ 0

# Molecular target: SpNbp2
# Assay: as above
# Outline: as §1
row,Binder,SPOT peptide array binding signal intensity
1,PSRRDSLSIPRAVDA,≤ 0

# Molecular target: SpPex13
# Assay: as above
# Outline: as §1
row,Binder,SPOT peptide array binding signal intensity
1,PSRRDSLSIPRAVDA,≤ 0

# Molecular target: SpRvs167
# Assay: as above
# Outline: as §1
row,Binder,SPOT peptide array binding signal intensity
1,PSRRDSLSIPRAVDA,1.33

# Molecular target: SpSla1-D1-D2
# Assay: as above
# Outline: as §1
row,Binder,SPOT peptide array binding signal intensity
1,PSRRDSLSIPRAVDA,2

# Molecular target: SpSla1-D3
# Assay: as above
# Outline: as §1
row,Binder,SPOT peptide array binding signal intensity
1,PSRRDSLSIPRAVDA,1
